The full list was thinned out, with hits kept by preference.
BL2 CD40 inh: CD40 pathway inhibition in BL2 cells; 83,000 tested, 0.94% active; AID 1053188; inhibition, % at 10 µM; BL2 NF-kB luciferase reporter, CD40L-induced, 4 h;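 active means mean inhibition of at least 50% with a set share of replicates also reaching that level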
A number is an active result; - = inactive; [ ] = remark or other dose.

SMILES	BL2 CD40 inh
COc1ccc2c3c([nH]c2c1)[C@@H](CO)N(C)CC31CCN(C(=O)c2ccccc2F)CC1	-
CN(CC(=O)Nc1ccccc1Br)C(=O)CNC(=O)c1ccc2c(c1)OCO2	-
C[C@H]1CN([C@@H](C)CO)C(=O)c2ccccc2-c2ccccc2CO[C@H]1CN(C)Cc1ccccc1C(F)(F)F	-
COC(=O)N(C)C[C@@H]1OCc2ccccc2-c2c(n(C)c3ccccc23)C(=O)N([C@@H](C)CO)C[C@@H]1C	-
C[C@H](CO)N1C[C@H](C)[C@H](CN(C)S(=O)(=O)c2ccc([N+](=O)[O-])cc2)OCc2ccccc2-c2c(n(C)c3ccccc23)C1=O	63[25 µM]
Nc1ccc2nc(Cc3ccccc3)[nH]c2c1	-
COc1ccccc1CN1[C@@H]2CN(C(=O)C3CC3)c3ccccc3[C@@H]2[C@@H]1CO	-
O=c1[nH]c(=O)n(C2CCCO2)cc1F (stereo not drawn)	-
CC1CC(C)(C)Nc2ccc(OC(=O)c3ccco3)cc21 (stereo not drawn)	67.5
CSc1ncc(Cl)c(C(=O)Nc2cccc3ccccc23)n1	-
O=C(C[C@@H]1C[C@H]2c3cc(NC(=O)C4CCC4)ccc3O[C@H]2[C@H](CO)O1)NCc1ccccn1	-
Nc1ncnc(Sc2ncccn2)c1[N+](=O)[O-]	84.3
COC(=O)c1ccc2c(=O)[nH]c(COC(=O)c3c(-c4ccccc4)noc3C)nc2c1	29
COc1ccccc1C#Cc1ccc([C@@H]2[C@@H](CO)N(C(=O)C3CCCC3)[C@H]2C#N)cc1	-
Cc1ncn(-c2ccc(C(=O)Oc3ccccc3)cn2)n1	37.7
CC(C)Cc1ccc(C(C)/C=C2/CCC(CN3CCCCC3)C2=O)cc1 (stereo not drawn)	65.7
COc1ccc(NC(=O)Nc2ccc3c(c2)C(=O)N([C@@H](C)CO)C[C@@H](C)[C@@H](CN(C)Cc2ccc(C(F)(F)F)cc2)OCCCC[C@H](C)O3)cc1	-
COc1ccc2c3c([nH]c2c1)[C@H](CO)N(Cc1ccc(F)cc1)CC31CN(C)C1	-
CC(=O)Nc1cccc2c1O[C@@H](CN(C)C(C)=O)[C@H](C)CN(C)C2=O	-
COCCNC(=O)C1CCCN(Cc2ccc(C(C)C)cc2)CC1 (stereo not drawn)	-
CN(C)CC(=O)Nc1ccc2c(c1)[C@H]1C[C@@H](CC(=O)N3CCCCC3)O[C@H](CO)[C@H]1O2	-
O=C(NCCc1ccccc1)c1cccc(N2CCCC2=O)c1	71
COC(=O)C[C@H]1CC[C@@H]2[C@@H](COc3ccc(NC(=O)Nc4c(C)noc4C)cc3C(=O)N2C)O1	-
O=C(CN1CCOCC1)N[C@@H]1CC[C@H](CCn2cc(C3CCCC3)nn2)O[C@H]1CO	-
CCOC(=O)N(C)C[C@@H]1OCc2cnnn2CCCC(=O)N([C@@H](C)CO)C[C@H]1C	-
SMILES	BL2 CD40 inh
CC(C)NC(=O)N(C)C[C@H]1Oc2ccc(NS(C)(=O)=O)cc2CC(=O)N(C)C[C@H]1C	-
Cc1cc(C(=O)Nc2cc(S(C)(=O)=O)ccc2Cl)no1	-
CC(=O)Nc1ccccc1OCC(=O)c1ccc2c(c1)OCO2	-
COc1cccc(S(=O)(=O)N(C)C[C@H]2OCc3ccccc3-c3c(n(C)c4ccccc34)C(=O)N([C@@H](C)CO)C[C@H]2C)c1	61[25 µM]
Cn1cnnc1SCc1ccc(F)c2ccccc12	-
COc1ccc(OCCOCCN2CCOCC2)cc1	-
CC(=O)N1[C@@H]2CN(S(C)(=O)=O)C[C@H]1C2c1ccccc1 (stereo partly drawn)	-
COc1ccc2c3c([nH]c2c1)[C@@H](CO)N(C(=O)c1ccccc1)CC31CN(C(=O)c2cccc(F)c2)C1	-
COc1ccc(C(=O)Nc2cccc(OC(=O)c3ccco3)c2)cc1	-
CS(=O)(=O)N1[C@@H](CO)[C@@H](c2ccccc2)C12CN(C(=O)c1ccccc1F)C2	-
COc1ccc2cc3c(N)nn(C(=O)Cc4c[nH]c5ccccc45)c3nc2c1	77
Cc1cccc(S(=O)(=O)N(C)C[C@H]2OCc3ccccc3-c3c(n(C)c4ccccc34)C(=O)N([C@H](C)CO)C[C@@H]2C)c1	-
C[C@H](CO)N1C[C@H](C)[C@H](CN(C)Cc2ccc(Oc3ccccc3)cc2)Oc2ccc(NC(=O)Cn3cnnn3)cc2CC1=O	-
CC(=O)N(c1ccccc1)C1CC(C)N(C(=O)c2ccccc2)c2ccccc21 (stereo not drawn)	-
CNC(=O)C[C@@H]1CC[C@H]2[C@@H](COc3ccc(NC(=O)c4ccccc4F)cc3C(=O)N2C)O1	-
CC(C)NC(=O)N1[C@H](CO)[C@@H](c2ccccc2)[C@H]1CNC(=O)CN(C)C	-
O=C(Oc1ccccc1C(=O)Oc1ccccc1)c1cccnc1	-
